From PubChem
MARV entry inh – qHTS for inhibitors of binding or entry into cells for Marburg Virus; 1.8% of 300,000 active; Marburg virus pseudotyped entry inhibition, cell reporter; Potency, µM (highest dose often 37.8 µM), most hits filed as inhibitors; AID 540276, 2011; calls by dose curve; tested in HEK293 cells
VACV mCherry inh – qHTS for Stage-Specific Inhibitors of Vaccinia Orthopoxvirus: mCherry Reporter Primary qHTS. 0.63% of 310,000 active. Vaccinia virus mCherry reporter infection, fluorescence. Potency, µM (series often up to 36.5 µM), hits mostly inhibitors; calls by dose curve; tested in A549 cells; note: nearly all actives have a fitted effect of over 35% in size
LASV entry inh – qHTS for Inhibitors of binding or entry into cells for Lassa Virus | Lassa virus pseudotype entry inhibition, cell reporter | Potency, µM (doses to about 37.9 µM), actives largely listed as inhibitors | 1.2% of 300,000 active; calls by dose curve; tested in HEK293 cells; note: nearly all actives have a fitted effect of over 50% in size
FMDV antiviral – High Throughput Screening for Foot and Mouth Disease Virus Antivirals | Potency, µM (top dose mostly 57.9 µM), usual class: inhibitors | AID 1159524, 2015 | FMDV antiviral cell-based qHTS | 1.2% of 410,000 active; calls by dose curve; tested in HEK293T cells; note: read-out not given here; nearly all actives have a fitted effect of over 45% in size
VACV Venus inh – qHTS for Stage-Specific Inhibitors of Vaccinia Orthopoxvirus: Venus Reporter Primary qHTS. Vaccinia virus Venus reporter expression, fluorescence. AID 720580, 2013. 0.46% of 330,000 active. Potency, µM (top dose mostly 36.5 µM), actives largely listed as inhibitors; calls by dose curve; tested in A549 cells; note: nearly all actives have a fitted effect of over 30% in size
A number is an active result; 0 = inactive; ? = inconclusive; - = not tested or not shown; ! = not confirmed by another sample; [ ] = another dose, or the depositor's remark. Compounds with a hit are over-represented: about 3.2% of the library has one in this group of screens.

SMILES	MARV entry inh	VACV mCherry inh	LASV entry inh	FMDV antiviral	VACV Venus inh
C=CCN1C(=O)/C(=C/c2cc(C)n(-c3cccnc3)c2C)C(=O)NC1=S	0	0	0	35µM	0
C=C(c1ccc(O)cc1)c1ccc(O)cc1	0	-	1µM	?	0
CCn1c(=O)c([N+](=O)[O-])c(N2CCN(Cc3ccc4c(c3)OCO4)CC2)c2ccccc21	?	0	?	31.6µM	?
CSc1nc(C(=O)N2CCc3c(cnc(C)c3CNC(=O)c3ccc4c(c3)OCO4)C2)cs1	-	0	-	0	0
Cn1c2c(c(=O)n(C)c1=O)C(C(F)(F)F)(C(F)(F)F)N=C(CCC1CCCCC1)N2	11.2µM	?	2.59µM	14.1µM	?
Cc1nn(-c2ccc(NC(=O)c3ccncc3)cc2)c(C)c1Cl	?	0	?	18µM	0
CC(C(=O)Nc1nc(-c2ccc(F)cc2)cs1)N1C(=O)C2CC=CCC2C1=O (stereo not given)	0	0	0	28µM	0
CCOc1ccc(N2C(=O)/C(=C/c3ccc(C)o3)C(=O)NC2=S)cc1	-	-	-	40µM	-
CC(Nc1ccc2c(c1)OCCO2)C(=O)N1c2ccccc2CC1C (stereo not given)	0	0	8.91µM	0	0
COC(=O)C1=CN(C(C)C)C=C(C(=O)OC)C1c1cccc(OC)c1	0	0	0	?	0
Cc1ccc2c(c1)N(C(=O)CCC(=O)N1CCC(C(N)=O)CC1)CC(C)O2 (stereo not given)	-	0	-	0	0
O=[N+]([O-])c1cc(S(=O)(=O)C(F)(F)F)ccc1Sc1nc2ccccc2s1	?	-	?	?	0
CCCOc1ccccc1C(=O)N(Cc1cccc(Br)c1)C1CCS(=O)(=O)C1 (stereo not given)	?	0	?	0.708µM	0
COc1ccc(NC(=O)c2cnc(SC)n2-c2ccc(F)cc2)c(OC)c1	13µM	0	?	?	0
O=C(Nc1ccccc1F)c1nc(S(=O)(=O)Cc2ccccc2F)ncc1Cl	?	0	?	?	?
Cn1nnc2c(NCc3ccco3)ncnc21	-	0	-	-	0
CCC(=O)N1CCc2cc(Br)cc(S(=O)(=O)NCCCN(C)Cc3ccccc3)c21	?	0	0	0	0
C=C(C)C(=O)C=CCCCC=CC(=O)OCC	0	-	-	-	-
CCOC(=O)c1c(NC(=O)CSc2nnc(Cc3ccccc3)o2)sc(C(C)=O)c1C	0	-	0	?	-
COc1ccc(C2C(C#N)=C(N)Oc3c2sc2nc(C)cc(C)c32)cc1 (stereo not given)	?	0	?	40µM	0
COc1ccc(C(C(=O)NC2CCCCC2)N(C(=O)CCl)c2cccc(Cl)c2)cc1 (stereo not given)	?	?	3.55µM	25.1µM	?
Nc1ncnc2c1nc(Sc1ccc(Cl)cc1)n2[C@H]1OC2COP(=O)(O)O[C@@H]2C1O (stereo not given in full)	0	-	0	-	-
O=C(CN1c2ccccc2Sc2ccccc21)N/N=C/c1ccc([N+](=O)[O-])cc1	8.9µM	0	?	0	?
COc1cccc(Nc2nc(NCC3CCCO3)c3ccccc3n2)c1 (stereo not given)	?	?	?	20µM	?
CCN1CCN(Cc2ccc(NC(=O)c3ccc(C)c(NC(=O)C(=O)c4c[nH]c5ccccc45)c3)cc2C(F)(F)F)CC1	-	11µM	-	?	10µM
SMILES	MARV entry inh	VACV mCherry inh	LASV entry inh	FMDV antiviral	VACV Venus inh
O=C(Nc1nc2cc3c(cc2s1)OCO3)C1=COCCO1	0.65µM	?	?	0	0
Cc1nc(-c2ccc(C(=O)Nc3ccc(F)cc3)cc2)cs1	6.31µM	0	?	0	0
COc1ccc(NC(=O)C2Cc3c(-c4ccccc4Oc4ccccc4)ccnc3O2)cc1OC (stereo not given)	-	0	-	25.1µM	0
CCCCNC(=O)[C@@H]1CC=C[C@@H]2CCN(CCCC)C(=O)[C@@H]21	-	0	-	-	0
O=C(Nc1ccc(Cl)c(C(F)(F)F)c1)C1CCN(S(=O)(=O)c2cccc3nonc23)CC1	?	0	?	31.6µM	0
O=C(NNc1ccccc1)c1ccc(Cl)c(Cl)c1	7.08µM	0	?	0	0
CCC(/C=C1\Sc2ccc(OC)cc2N1CC)=C\c1sc2ccc(OC)cc2[n+]1CCCS(=O)(=O)[O-]	?	-	?	17.8µM	-
CCCCN(C(=O)c1cc(CC)c(C)s1)c1c(N)n(CCC)c(=O)[nH]c1=O	0	0	0	0	0
COCCN(C(=O)Cc1cccs1)C(C(=O)NCc1ccc(OC)cc1)c1ccc(C)cc1 (stereo not given)	?	0	?	-	0
O=C(COc1ccc(/C=N/NC(=O)CSCc2ccc([N+](=O)[O-])cc2)cc1)NCc1ccco1	11µM	0	?	?	0
COc1ccc(OC[C@@H]2CC3[C@@H](c4ccc(Br)cc4)[C@H](C)CC[C@H]3C(=O)O2)cc1 (stereo not given in full)	0	-	-	-	-
Cc1sc2ncnc(N3CCC(C(=O)NNC(=O)COc4ccc(Br)cc4)CC3)c2c1C	0	0	0	?	0
COc1ccccc1/C=C/C(=O)/C=C/c1ccccc1O	?	?	?	0	0
COc1cc2c(C(=O)N3CCN(c4ccccc4)CC3)c(C)oc2cc1Br	?	?	?	20µM	?
CC(=O)N(Cc1ccccc1)C1CC(=O)N(Cc2ccccc2)C1=O (stereo not given)	0	0	0	0	0
COc1ccc(-c2noc(N3CCC(C(=O)N4CCN(c5cccc(OC)c5)CC4)CC3)n2)cc1	-	0[7.34 µM]	0	?	0[7.34 µM]
O=C(Nc1ccc(Oc2ccccc2)cc1)c1csc([C@@H]2O[C@H](CO)[C@@H](O)[C@H]2O)n1	-	0	-	15.8µM	0
C[N+](C)(CC#Cc1ccccc1)CC(=O)c1ccccc1	0	0	0	0	0
CC(O)CNCCOc1ccccc1OCc1ccccc1 (stereo not given)	?	0	0	0	0
N[C@@H](Cc1ccc(O)c(O)c1)C(=O)O	16µM!	0	?	0	0
CC1CCC(C(C)C)C(OC(=O)Cn2c(-c3ccccc3)[n+](C)c3ccccc32)C1 (stereo not given)	5.8µM	?	7.1µM	13µM	?
O=C(c1ccoc1)N1CCN(c2cc(-c3ccncc3)nc3cc(-c4cccc(Cl)c4)nn23)CC1	-	0	-	?	0
C=CCNc1nnc(S[C@@H]2CC(=O)N(c3ccc(OC)cc3)C2=O)s1	0	-	-	-	-
C=CCn1c(SCC(=O)c2cccs2)nnc1-c1cccc(OC)c1	0	0	0	-	0
COc1ccc(N(C(=O)c2ccco2)C(C(=O)NC2CCCCC2)c2cccs2)cc1OC (stereo not given)	0	-	?	0	0
SMILES	MARV entry inh	VACV mCherry inh	LASV entry inh	FMDV antiviral	VACV Venus inh
CC(C)C(=O)N[C@H]1CCCN1C(=O)C=Cc1ccccc1	0	-	?	-	-
COc1ccc(C(C)=NNC(=O)c2cccc(S(=O)(=O)N3CCCC3)c2)cc1	?	?	0	?	0
Cc1ccc(S(=O)(=O)/N=c2\ccc(Cl)cn2C(F)F)cc1	-	-	-	0	-
O=S1(=O)CCOC[C@H](c2ccccc2)N1Cc1ccc(F)cc1	-	0	-	-	0
O=C(NCc1cccs1)c1ccc(N2CCCCC2)nc1	0	0	0	-	?
CC(C)(C)CC(=O)Nc1nnc(C(F)(F)F)s1	0	0	0	0	0
CCN1CCN(c2cc(C)c3cc(NC(=O)/C=C/c4cccc(OC)c4OC)ccc3n2)CC1	7.08µM	?	?	0	?
CCCCNc1nc(N)nc(-c2cc(Cl)ccc2O)n1	?	?	?	0	20µM
COc1ccc(OC)c(-c2cc(Cl)c3c(c2)CC(CNC(=O)C(C)N2CCOCC2)O3)c1 (stereo not given)	-	0	-	0	0
